miR122 inh = miR-122 Renilla sensor signal increase in Huh7, primary screen, miR-122 inhibitor project, cell-based, single point, plate reader; activation (reporter increase), % at 12.5 µM; Huh7 miR-122 Renilla luciferase sensor, 48 h; neutral wells = 0, positive control = 100; 0.3% of 340,000 active;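 active = mean replicate activation score at least 90 and every replicate individually at or above 90; inconclusive = only one of the two criteria met; inactive = neither criterion met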;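 also: higher luciferase means less miR-122 activity so hits act as miR-122 inhibitors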
DENV2 CPE rescue = inhibitors of DENV2 cytopathic effect, primary screen, cell-based, plate reader, single concentration; CPE inhibition, % at 9.99 µM; DENV2-infected cells, cytopathic effect rescue; 1.7% of 350,000 active; in the data active = CPE inhibition above about 20%, passing the limit was not always enough; inconclusive = no clear call, values can overlap the other calls; tested in BHK-21 cells;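 also: 0% = median of neutral control wells and 100% = median of positive control wells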
PvdQ inh = P. aeruginosa PvdQ acylase inhibitors, primary screen, biochemical, fluorescence, plate reader and imaging, single point. PvdQ acylase [Pseudomonas aeruginosa LESB58]. purified PvdQ acylase. inhibition, % at 10 µM. 0.063% of 340,000 active. AID 488965, 2010; in the data active = inhibition above about 30%, passing the limit was not always enough; inconclusive = no clear call, values can overlap the other calls;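 also: 0% = vehicle neutral wells and 100% = reference inhibitor wells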
C2C12 statin = suppressors of statin myotoxicity in C2C12 myotubes, primary screen, cell-based, single point, plate reader; C2C12 myotubes + simvastatin, ATP luminescence, 48 h; scaled: DMSO 0, geranylgeraniol control 100; rescue of ATP level, % at 7.49 µM; 0.78% of 330,000 active; AID 602340, 2012;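 active = mean ATP rescue above about 67%, or every replicate alone reaching that limit, limit read from the data, passing the limit was not always enough; inconclusive = no clear call, values can overlap the other calls; inactive = mean under the limit and some replicate under it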;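 also: myotubes were challenged with 10 µM simvastatin during compound exposure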
PGC1a acetyl inh = inhibitors of PGC1a acetylation signal, primary screen, cell-based, U2OS, AlphaScreen, inhibitor mode | 0.17% of 350,000 active | inhibition, % at 15.6 µM | AlphaScreen anti-acetyl-lysine; with virally co-expressed GCN5 acetyltransferase;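 active = every replicate shows inhibition of at least 40%; inconclusive = mean inhibition at least 40% but some replicate below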;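 also: 0% = neutral control wells and 100% = positive control wells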
Active calls of the source: *; ? = inconclusive; nt = not tested or not shown; ! = not active in a repeat; [ ] = another dose, or the depositor's remark. An excerpt weighted towards active compounds, which were near 2.2% of everything screened.

SMILES | miR122 inh | DENV2 CPE rescue | PvdQ inh | C2C12 statin | PGC1a acetyl inh
CNC[C@H]1Oc2ccc(NC(=O)Cn3cnnn3)cc2C(=O)N([C@@H](C)CO)C[C@H]1C | 2[16.7 µM] | 32* | nt | 29 | 2
Cc1ccc(S(=O)(=O)Nc2ccc3c(c2)C(=O)N([C@@H](C)CO)C[C@H](C)[C@H](CN(C)C(=O)C2CCCCC2)OCCCC[C@@H](C)O3)cc1 | -2[16.7 µM] | ? | nt | nt | 0
CN(C)CC#Cc1cccc(-c2nc(C(=O)N[C@@H]3CCN(Cc4ccccc4)C3)cc3c2[C@H](CCO)N(S(=O)C(C)(C)C)C3)c1 (some centres undefined) | nt | 48* | nt | nt | -20
OC[C@@H]1[C@@H](c2ccccc2)C2(CN(Cc3nccs3)C2)N1Cc1ccccc1 | nt | 20* | nt | nt | 1
O=C1NC[C@H](CC2CCCCC2)N(CC2CCCCC2)C1=O | 4 | ? | -13 | 107* | 26
CN(CCC1CCCCO1)C(=O)CCc1nnc(CCc2ccccc2)o1 (centres undefined) | 0 | 61* | -2 | 11 | 0
O=C(C[C@H]1C[C@H]2c3cc(NC(=O)c4cccnc4)ccc3O[C@H]2[C@@H](CO)O1)NC1CCCC1 | nt | 10 | nt | nt | 0
COc1ccc(CCN2C(=O)[C@@]3(Cc4ccccc42)c2ccccc2C(=O)N(C2CCCCC2)[C@H]3c2ccc(CO)cc2)cc1 | nt | -4 | nt | nt | 7
CO[C@@H]1CN(C)C(=O)c2cc(NC(=O)c3ccc(Oc4ccccc4)cc3)ccc2OC[C@H](C)NC[C@@H]1C | nt | 22* | nt | -26 | 5
C[C@H](CO)N1C[C@H](C)[C@@H](CN(C)S(C)(=O)=O)OCCCC[C@H](C)Oc2ccc(NS(=O)(=O)c3ccc(Cl)cc3)cc2C1=O | 11[16.7 µM] | -6 | nt | 0 | -4
CCN(C(=O)COC(=O)c1cc2c(s1)CCCCC2)C1CCS(=O)(=O)C1 (centres undefined) | nt | 60* | -7 | nt | 0
COc1ccc(C2NC(=S)NC3=C2CCCC3=C2SCCS2)cc1 (centres undefined) | -5 | 8 | 10 | 1 | 45*
Cc1nc2ccc(C(=O)N3c4ccccc4N=C(c4ccc(C(F)(F)F)cc4)C3C(=O)NC(C)(C)C)cc2[nH]1 (centres undefined) | nt | 37* | nt | nt | nt
O=C(c1ccncc1)N1C[C@@H]2[C@H](c3ccccc31)[C@H](CO)N2C(=O)Nc1ccc(F)cc1 | 19[16.7 µM] | 6 | nt | 12 | 5
COc1cccc(C(O)c2nc(-c3cc(F)cc(F)c3)cs2)c1 (centres undefined) | 5 | 30* | nt | 2 | nt
C[C@H](CO)N1C[C@H](C)[C@H](CN(C)Cc2ccc3c(c2)OCO3)Oc2ccc(NC(=O)c3ccncc3)cc2C1=O | -2[16.7 µM] | -1 | nt | -21 | 2
NC(=O)CC(NC(=O)c1cccc(Br)c1)c1ccc(NCCN2CCOCC2)c([N+](=O)[O-])c1 (centres undefined) | nt | 29* | nt | nt | nt
CC(C)NC(=O)N(C)C[C@H]1Oc2cc(C#Cc3ccccn3)ccc2S(=O)(=O)N([C@@H](C)CO)C[C@@H]1C | -1[16.7 µM] | -8 | nt | -4 | -3
O=C(c1ccccc1)N1CC2(C1)[C@H](c1ccccc1)[C@@H](CO)N2C(=O)CC1CC1 | nt | 26* | nt | nt | -1
CC(=O)Nc1cccc(Nc2cc(C)nn2C)c1 | -1 | 73* | nt | -15 | 6
CN(C)c1ccc(/C=C(\C#N)c2ccccn2)cc1 | -6 | nt | -7 | nt | -4
CN1c2ccc(C#Cc3cccnc3)cc2[C@@H]2[C@@H](CCN2C(=O)c2cccc(F)c2)[C@H]1CO | -10[16.7 µM] | 59* | nt | 9 | -32
N#C[C@@H]1N[C@@H](CO)[C@H]1c1ccc(C#CC2CCCC2)cc1 | nt | 21* | nt | 22 | -17
C[C@@H]1CCCCO[C@H](CN(C)Cc2ccc(C(F)(F)F)cc2)[C@H](C)CN([C@@H](C)CO)C(=O)c2cc(NC(=O)NC3CCCCC3)ccc2O1 | 67[16.7 µM] | 9 | nt | nt | -52
O=C(Nc1ccccc1)N(CCCN1CCOCC1)Cc1cccs1 | -5 | -1 | -4 | -6 | 1
O=C1NC[C@H](c2ccccc2)OC(=O)[C@@H](Cc2ccc(F)cc2)CC/C=C/C[C@H]1CC(=O)N(CCO)Cc1ccccc1 | -8 | 2 | -1 | -41 | nt
C[C@@H]1CN([C@@H](C)CO)C(=O)c2cccc(NC(=O)NC3CCCCC3)c2O[C@@H]1CN(C)Cc1ccc(Oc2ccccc2)cc1 | 1[16.7 µM] | 2 | nt | nt | 28
Cc1c(N=Cc2c(O)n(Cc3ccco3)c(=O)c3ccccc23)c(=O)n(-c2ccccc2)n1C | 3 | 3 | -6 | 114* | 4
C[C@@H]1CN([C@H](C)CO)C(=O)c2cc(NC(=O)NC3CCCCC3)ccc2O[C@@H](C)CCCCO[C@H]1CN(C)Cc1ccc2c(c1)OCO2 | -8[16.7 µM] | 63* | nt | nt | -2
Cc1ccc(S(=O)(=O)CCC(=O)NCc2ccccc2)cc1 | nt | 22* | -14 | nt | nt

Bioassay records as filed in PubChem.
